In PubChem BioAssay AID1159580 (chemical genetic matrix, 2015):
In all, about 5,500 compounds went through this assay and about 2,000 (36%) were called active. Not shown: some 18% with an inconclusive outcome. Cut-off read from the data, not from the text of the source: active = normalized growth mostly below about 0.91 (no sharp cut-off); inconclusive = no clear call, values can overlap the other calls; inactive = mostly above about 0.92. This is one part of the list.

Assay: chemical genetic growth profiling, strain panel (AID 1159580);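 note: tested at 20 µM; growth read once vehicle control cultures reached saturation at 30 °C; 1 = growth at the plate median or of vehicle wells; lower values mean less growth of the strain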
Conditions: growth OD

Measured: normalized growth

Nc1ccc(S(=O)(=O)Nc2cnc3ccccc3n2)cc1
inactive: S. cerevisiae deletion strains, locus YJR075W, strain HOC1, hits give low values 0.982 | S. cerevisiae deletion strains, locus YKL009W, strain mrt4, hits give low values 0.971 | S. cerevisiae deletion strains, locus YKL068W, hits give low values 0.985 | S. cerevisiae deletion strains, locus YKL085W, strain MDH1 (second series), hits give low values 0.98 | S. cerevisiae deletion strains, locus YKL085W, strain MDH1, hits give low values 0.98 | S. cerevisiae deletion strains, locus YKL160W, strain elf1, hits give low values 1.01 | S. cerevisiae deletion strains, locus YKL190W, strain CNB1, hits give low values 0.976 | S. cerevisiae deletion strains, locus YKR001C, strain vps1, hits give low values 0.969 | S. cerevisiae deletion strains, locus YKR026C, strain gcn3, hits give low values 1.02 | S. cerevisiae deletion strains, locus YKR091W, strain srl3, hits give low values 1.01 | S. cerevisiae deletion strains, locus YLL001W, strain dnm1, hits give low values 1.02 | S. cerevisiae deletion strains, locus YLL026W, hits give low values 1.01 | S. cerevisiae deletion strains, locus YLL041C, strain sdh2, hits give low values 1 | S. cerevisiae deletion strains, locus YLR027C, strain aat2, hits give low values 1.01 | S. cerevisiae deletion strains, locus YLR039C, strain RIC1, hits give low values 0.959 | S. cerevisiae deletion strains, locus YLR058C, strain SHM2, hits give low values 0.971 | S. cerevisiae deletion strains, locus YLR102C, strain apc9, hits give low values 0.992 | S. cerevisiae deletion strains, locus YLR113W, strain HOG1, hits give low values 0.967 | S. cerevisiae deletion strains, locus YLR221C, strain rsa3, hits give low values 0.995 | S. cerevisiae deletion strains, locus YLR258W, strain gsy2, hits give low values 1.01 | S. cerevisiae deletion strains, locus YLR262C, strain YPT6 (second series), hits give low values 1.02 | S. cerevisiae deletion strains, locus YLR262C, strain YPT6, hits give low values 0.964 | S. cerevisiae deletion strains, locus YLR268W, strain sec22, hits give low values 0.904 | S. cerevisiae deletion strains, locus YLR320W, strain mms22, hits give low values 1.01 | S. cerevisiae deletion strains, locus YLR330W, strain CHS5, hits give low values 0.995 | S. cerevisiae deletion strains, locus YLR342W, strain FKS1 (second series), hits give low values 1.02 | S. cerevisiae deletion strains, locus YLR342W, strain FKS1, hits give low values 1.01 | S. cerevisiae deletion strains, locus YLR357W, strain rsc2, hits give low values 0.995 | S. cerevisiae deletion strains, locus YLR370C, strain arc18, hits give low values 1.03 | S. cerevisiae deletion strains, locus YLR371W, strain rom2, hits give low values 0.984 | S. cerevisiae deletion strains, locus YLR384C, strain iki3, hits give low values 1.01 | S. cerevisiae deletion strains, locus YLR418C, strain cdc73, hits give low values 0.979 | S. cerevisiae deletion strains, locus YML016C, strain PPZ1, hits give low values 0.996 | S. cerevisiae deletion strains, locus YML032C, strain rad52, hits give low values 0.979 | S. cerevisiae deletion strains, locus YML120C, strain ndi1, hits give low values 1.02 | S. cerevisiae deletion strains, locus YML124C, strain tub3, hits give low values 0.978 | S. cerevisiae deletion strains, locus YMR058W, strain fet3, hits give low values 1.02 | S. cerevisiae deletion strains, locus YMR078C, strain ctf18, hits give low values 0.974 | S. cerevisiae deletion strains, locus YMR125W, strain sto1, hits give low values 1.03 | S. cerevisiae deletion strains, locus YMR129W, hits give low values 1.02 | S. cerevisiae deletion strains, locus YMR205C, strain PFK2, hits give low values 1.02 | S. cerevisiae deletion strains, locus YMR223W, strain ubp8, hits give low values 1 | S. cerevisiae deletion strains, locus YMR231W, strain pep5, hits give low values 1.01 | S. cerevisiae deletion strains, locus YMR263W, strain SAP30, hits give low values 0.978 | S. cerevisiae deletion strains, locus YMR307W, strain GAS1, hits give low values 1.1 | S. cerevisiae deletion strains, locus YNL067W, strain RPL9B, hits give low values 0.977 | S. cerevisiae deletion strains, locus YNL071W, strain lat1, hits give low values 1.02 | S. cerevisiae deletion strains, locus YNL153C, strain GIM3, hits give low values 0.962 | S. cerevisiae deletion strains, locus YNL183C, strain NPR1, hits give low values 0.921 | S. cerevisiae deletion strains, locus YNL209W, strain ssb2, hits give low values 1.02 | S. cerevisiae deletion strains, locus YNL233W, strain BNI4, hits give low values 0.984 | S. cerevisiae deletion strains, locus YNL248C, strain rpa49, hits give low values 1.02 | S. cerevisiae deletion strains, locus YNL250W, strain rad50, hits give low values 0.98 | S. cerevisiae deletion strains, locus YNL271C, strain bni1, hits give low values 0.985 | S. cerevisiae deletion strains, locus YNL298W, strain CLA4, hits give low values 0.988 | S. cerevisiae deletion strains, locus YNL307C, strain MCK1, hits give low values 0.983 | S. cerevisiae deletion strains, locus YNL322C, strain KRE1 (second series), hits give low values 0.997 | S. cerevisiae deletion strains, locus YNL322C, strain KRE1, hits give low values 0.992 | S. cerevisiae deletion strains, locus YNR049C, strain mso1, hits give low values 1.01 | S. cerevisiae deletion strains, locus YNR052C, strain pop2, hits give low values 0.987 | S. cerevisiae deletion strains, locus YOL006C, strain TOP1, hits give low values 0.997 | S. cerevisiae deletion strains, locus YOL012C, strain htz1 1.64 | S. cerevisiae deletion strains, locus YOL147C, strain pex11, hits give low values 0.988 | S. cerevisiae deletion strains, locus YOR001W, strain rrp6, hits give low values 1.02 | S. cerevisiae deletion strains, locus YOR061W, strain CKA2, hits give low values 0.961 | S. cerevisiae deletion strains, locus YOR069W, strain VPS5, hits give low values 0.995 | S. cerevisiae deletion strains, locus YOR070C, strain gyp1, hits give low values 1.01 | S. cerevisiae deletion strains, locus YOR080W, strain dia2, hits give low values 1.02 | S. cerevisiae deletion strains, locus YOR083W, strain WHI5, hits give low values 0.99 | S. cerevisiae deletion strains, locus YOR106W, strain vam3, hits give low values 1.03 | S. cerevisiae deletion strains, locus YOR136W, strain idh2, hits give low values 0.98 | S. cerevisiae deletion strains, locus YOR144C, strain elg1, hits give low values 0.977 | S. cerevisiae deletion strains, locus YOR184W, strain ser1, hits give low values 0.98 | S. cerevisiae deletion strains, locus YOR231W, strain MKK1, hits give low values 0.975 | S. cerevisiae deletion strains, locus YOR265W, strain rbl2, hits give low values 1.01 | S. cerevisiae deletion strains, locus YOR270C, strain vph1, hits give low values 1.02 | S. cerevisiae deletion strains, locus YOR290C, strain snf2, hits give low values 0.998 | S. cerevisiae deletion strains, locus YOR316C, strain cot1, hits give low values 0.969 | S. cerevisiae deletion strains, locus YPL051W, strain arl3, hits give low values 1 | S. cerevisiae deletion strains, locus YPL055C, strain LGE1, hits give low values 0.94 | S. cerevisiae deletion strains, locus YPL078C, strain atp4, hits give low values 1.02 | S. cerevisiae deletion strains, locus YPL106C, strain sse1, hits give low values 1.03 | S. cerevisiae deletion strains, locus YPL240C, strain hsp82, hits give low values 1.02 | S. cerevisiae deletion strains, locus YPL256C, strain CLN2, hits give low values 0.96 | S. cerevisiae deletion strains, locus YPR119W, strain clb2, hits give low values 0.986 | S. cerevisiae deletion strains, locus YPR141C, strain kar3, hits give low values 0.972 | S. cerevisiae deletion strains, locus YPR163C, strain tif3, hits give low values 0.989 | S. cerevisiae deletion strains, locus YPR167C, strain met16, hits give low values 0.987 | S. cerevisiae deletion strains, strain wtn01, hits give low values 0.991 | S. cerevisiae strains, strain wild type, hits give low values 0.986
